# Bioassay records (PubChem BioAssay)
# The sample as a whole holds a higher share of hits than the screen did.
# FECH block: inhibitors of human ferrochelatase, primary screen, biochemical, purified FECH, Ni-mesoporphyrin absorbance; calls only at 10 µM (by protocol); Ni-mesoporphyrin absorbance 550 nm; actives 3.3% (n = 20,000); Ferrochelatase, mitochondrial (Homo sapiens), P22830; AID 1671448, 2021;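 active = enzyme reaction rate more than 3 SD below the solvent-only control wells on the same plate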;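 note: lower slope than DMSO wells means FECH inhibition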
# Target sequence (P22830 whole entry, looked up): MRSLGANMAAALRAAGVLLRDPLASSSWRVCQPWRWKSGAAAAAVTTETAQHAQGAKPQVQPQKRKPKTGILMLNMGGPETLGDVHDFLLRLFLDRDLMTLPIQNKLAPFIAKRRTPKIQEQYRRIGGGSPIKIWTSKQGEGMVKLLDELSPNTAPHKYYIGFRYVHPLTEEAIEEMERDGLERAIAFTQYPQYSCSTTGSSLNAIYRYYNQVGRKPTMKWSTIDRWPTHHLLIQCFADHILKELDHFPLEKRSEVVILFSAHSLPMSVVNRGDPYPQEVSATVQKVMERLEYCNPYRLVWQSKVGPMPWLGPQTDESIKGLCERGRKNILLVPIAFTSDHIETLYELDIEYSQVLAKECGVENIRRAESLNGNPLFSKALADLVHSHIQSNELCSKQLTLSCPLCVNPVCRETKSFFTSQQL
# * marks the source's active call; other numbers are inactive results; i = inactive; + = active, no number.
SMILES,FECH block
Cc1ccc(Cl)c(CN2CCC(Cc3nnc(CO)n3C)CC2)c1F,+
CCOc1ccc(CC(=O)Nc2cc(C)nn2-c2ncnc3c2cnn3-c2ccc(C)cc2C)cc1,i
CCCc1c(C)nc2ncnn2c1Sc1ccc(NC(=O)Nc2cccc(OC)c2)cc1,+
Cc1nc(CC(=O)NCC2OCCc3ccccc32)cs1 (centres undefined),i
CCc1nc2cccnc2n1C1CCN(S(=O)(=O)c2ccc(OC)c(OC)c2)CC1,i
CN1C(=O)COc2cc(NS(=O)(=O)NCc3ccccc3)ccc21,i
Cc1ccc(NCc2cc(=O)n3[nH]c(-c4ccccc4C)nc3n2)cc1,+
COC(=O)CC1=CC(=O)N(CC(=O)Nc2ccc(F)c(F)c2)c2ccccc2N1,i
CC(C)OCCCNC(=O)c1ccc(CN2C(=O)CCn3nc(-c4ccccc4)cc32)cc1,i
CCN(CC)C(=O)c1nc(CC(C)C)nn1-c1ccc2c(c1)OCO2,i
CCc1ccc(S(=O)(=O)N2CCN(c3cc(-c4cccc(F)c4)ncn3)CC2)cc1,i
O=C(NCc1ccccc1F)c1cccn1-c1nnc(N2CCCCC2)s1,+
CC(C)Cc1ccc(S(=O)(=O)NCc2nc3cccnc3n2C)cc1,i
CC(C)CCNC(=O)c1nc[nH]c1C(=O)NCc1ccccc1,i
COc1ccc(C(Nc2ccc(S(N)(=O)=O)cc2)C(=O)NC(C)(C)C)cc1OC (centres undefined),i
CC(=O)c1cccc(NC(=O)Cn2c(C(=O)OC(C)C)cc3ccsc32)c1,i
Cc1cc(N2CCCC2)nc(N2CCN(S(=O)(=O)c3ccccc3)CC2)n1,i
Cc1nc2nc(-c3ccccc3)nn2c(Sc2ccccc2NC(=O)c2ccccc2)c1C,i
COc1ccc(C)cc1NS(=O)(=O)c1ccc2c(c1)CCN2C(=O)CCC(=O)N1CCCCCC1,i
O=C(NCCc1ccccc1)c1cccn1-c1nnc(N2CCCCC2)s1,+
CCCNc1nc(Nc2ccccc2C)c2cnn(-c3ccccc3)c2n1,i
Cc1ccc(CN2c3ccccc3-c3nc(SCC(=O)Nc4ccc(F)c(Cl)c4)ncc3S2(=O)=O)cc1,+
O=C(CCN(CC1CCCO1)C(=O)c1ccc(Br)cc1)N1CCNCC1 (centres undefined),i
Cc1cc(N(C)C)nc(Nc2ccc(NC(=O)c3ccc(I)cc3)cc2)n1,i
CN(C(=O)C1CCCN(c2ncnc3c2nc2n3CCCCC2)C1)c1ccccc1Cl (centres undefined),i
SMILES,FECH block
CC(C)N(Cc1ccccc1)S(=O)(=O)c1ccc2c(c1)CCN2C(=O)CCC(=O)N1CCOCC1,i
Fc1ccc(Nc2nc(N3CCN(c4ccc(F)cc4)CC3)nc3c2cnn3-c2ccccc2)cc1,i
CCN1C(SCC(=O)Nc2cc(Cl)ccc2C)=NS(=O)(=O)c2ccccc21,i
COc1ccc(Nc2cc(C)nc(Nc3ccc(NC(=O)c4cc(Cl)ccc4OC)cc3)n2)cc1,i
COc1ccc(NC(=O)Cn2c(C(=O)OC(C)C)cc3ccsc32)cc1,i
Cc1ccc(NC(=O)CN2CCN(Cc3cccc(Cl)c3)S2(=O)=O)cc1,+
O=C(NCc1ccccc1-n1ccnc1)[C@@H]1C[C@@H]2C=C[C@H]1C2,i
CCc1c(C)nc2ncnn2c1Sc1ccc(NC(=O)Nc2ccsc2C(=O)OC)cc1,+
COc1ccc(-c2ncc3c(=O)n(Cc4cccc(OC)c4)c(=O)n(C)c3n2)cc1,i
CCc1nc(C)sc1CNC(=O)c1sccc1NC(C)=O,i
COc1ccc(Cl)cc1NCc1cc(=O)n2[nH]c(NCc3ccc(F)cc3)nc2n1,i
O=c1c2c3c(sc2ncn1CCSc1cn[nH]n1)CNCC3,i
Cc1nc2c(c(NCCc3csc(-c4cccnc4)n3)n1)CCNC2,i
O=S(=O)(NCc1nc2cccnc2n1C1CC1)c1cccc(Cl)c1,i
CC(C)Cc1cc(CNc2ncnc3sc4c(c23)CCNC4)no1,i
CCCCN1C(=O)CN(CC(=O)Nc2cccc(OC)c2)S(=O)(=O)c2ccccc21,i
COc1ccc(CCC(=O)Nc2cc(N3CCCS3(=O)=O)ccc2C)cc1,i
Cc1nccn1CC1CCCN(Cc2cc3c(cc2Cl)OCO3)C1 (centres undefined),i
CCn1c(-c2cc(C3CC3)[nH]n2)n[nH]c1=O,+
Cc1csc(SCC(=O)N2CCC(Cc3cccc(C(N)=O)c3)C2)n1 (centres undefined),i
CCc1ccccc1NS(=O)(=O)c1cc(C(=O)N2CCCC2)cs1,i
Cc1nc2nc(C)c(NC(=O)Nc3ccccc3Cl)c(=O)n2[nH]1,i
Cc1cc(Sc2ccc(NC(=O)Nc3ccc(Br)cc3F)cc2)n2ncnc2n1,i
CC(C)CC(=O)Nc1nc2n(n1)C(c1ccc(Cl)cc1)C=C(c1ccc(Cl)cc1)N2 (centres undefined),+
